CF NFkB inh: blocks PAF-induced NF-kB reporter in cystic fibrosis cells; KKLEB NF-kB-GFP reporter, GFP fluorescence overnight; inhibition, % at 5 µM; 360,000 compounds, 0.86% hits;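 active = at least 50% inhibition at 5 µM, scaled per plate between neutral and stimulator controls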;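 note: PAF is a Pseudomonas aeruginosa culture filtrate used as stimulus; plate controls were PAF-stimulated DMSO wells for no effect and unstimulated DMSO wells for full effect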
TRPM1 prom inh: inhibitors of MITF-driven TRPM1 promoter in melanoma cells; SK-MEL-5 TRPM1 promoter luciferase, 24 h; inhibition, % at 12.5 µM; 330,000 compounds, 0.83% hits;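 active = mean inhibition across replicates of 60% or more, whatever share of single replicates reaches that level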
Peg3 promoter: Peg3 promoter activity inhibition | AID 588405 | 360,000 compounds, 1.7% hits | inhibition, % at 20 µM | HeLa PEG-Prom luciferase reporter, luminescence, overnight;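 active = inhibition of at least 50% at 20 µM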
ABHD5-PLIN5 inh: inhibitors of human ABHD5-perilipin-5 interaction; Split G. princeps luciferase complementation, luminescence, 4 h; 360,000 compounds, 0.78% hits; inhibition, % at 4 µM;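 active = inhibition above the mean inhibition across every tested compound plus 3 SD, cut at about 22% in these data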;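 note: 0% = DMSO only wells and the 100% control is not disclosed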
HIF-2a block: inhibitors of HIF-2a; 786-0 RCC cells HIF-2a reporter, luciferase luminescence, overnight; inhibition, % at 18.8 µM; 360,000 compounds, 0.72% hits; AID 624352;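 active = inhibition of the luminescence signal of 40% or more relative to plate controls, in a single-dose primary screen at 18.75 µM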
KKLEB tox: CF airway cell cytotoxicity counter-screen; activity change (cytotoxicity), % at 5 µM; KKLEB CF airway cells viability, ATPlite luminescence, overnight; hits give low values; cells stimulated with P. aeruginosa culture filtrate; 360,000 compounds, 0.36% hits; AID 602141;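 active = corrected activity change at or below -50% at 5 µM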
An asterisk follows results filed as active. Sampled rows, rich in hits. Any-hit rate of the full collection: about 3.1%.

`COC(=O)c1c(NC(=O)CCl)sc(C(=O)N2CCOCC2)c1C` gave CF NFkB inh 50*, TRPM1 prom inh 25, Peg3 promoter 37, ABHD5-PLIN5 inh 16, HIF-2a block -2 and KKLEB tox -40.
For CCOC(=O)Cc1csc(N/N=C\c2cccc(Br)c2)n1 the results were CF NFkB inh -1, TRPM1 prom inh 7, Peg3 promoter -50, ABHD5-PLIN5 inh -2, HIF-2a block 16 and KKLEB tox -2.
For Cc1c(C)c2ccc(OC(C)C(=O)NCCc3c[nH]c4ccccc34)cc2oc1=O (centres undefined) the results were CF NFkB inh -14, TRPM1 prom inh 7, Peg3 promoter -6, ABHD5-PLIN5 inh 0, HIF-2a block -16 and KKLEB tox -4.
Screening O=C(Nc1nnc(SCc2ccc(F)cc2)s1)c1ccccn1 returned CF NFkB inh -27, TRPM1 prom inh 1, Peg3 promoter 65*, ABHD5-PLIN5 inh -6, HIF-2a block -92 and KKLEB tox 5.
Cc1cccc(-c2ccc3[nH]c4c(c3c2)CCN2C[C@@H]([C@H](C)O)[C@@H](N(C)C(=O)Nc3ccc(F)cc3)C[C@@H]42)c1 was read as CF NFkB inh 28, Peg3 promoter 100*, ABHD5-PLIN5 inh 2, HIF-2a block 2 and KKLEB tox -12.
`Cc1ccc(Nc2nc(NCCO)c3ccccc3n2)cc1C` gave CF NFkB inh 27, TRPM1 prom inh -13, Peg3 promoter 54*, ABHD5-PLIN5 inh 9, HIF-2a block -94 and KKLEB tox -18.
`C[C@H](O)[C@@H]1CN2CCc3c([nH]c4ccccc34)[C@@H]2C[C@@H]1N(C)C(=O)Nc1cc(Cl)cc(Cl)c1` gave CF NFkB inh 2, Peg3 promoter 22, ABHD5-PLIN5 inh -9, HIF-2a block -4 and KKLEB tox -2.
`CC(C)Oc1ccc(C(=O)Nc2nnc(SCC(=O)N3CCOCC3)s2)cc1` gave CF NFkB inh 12, TRPM1 prom inh 51, Peg3 promoter 38, ABHD5-PLIN5 inh 2, HIF-2a block 48* and KKLEB tox -74*.
Screening CCOC(=O)CSC1=NC(=O)/C(=C/c2ccc(OC)cc2)S1 returned CF NFkB inh 34, TRPM1 prom inh 82*, Peg3 promoter 102*, ABHD5-PLIN5 inh -17, HIF-2a block 74* and KKLEB tox -29.
`COc1ccc(-n2c(-c3ccc(Cl)cc3)c[n+]3c2CCc2ccccc2-3)cc1` gave CF NFkB inh -9, TRPM1 prom inh 45, Peg3 promoter 16, ABHD5-PLIN5 inh 8, HIF-2a block 34 and KKLEB tox -12.
Screening COc1ccc(CNC(=O)C[C@H]2C[C@H](C(=O)N3CCCCC3)[C@@]3(CCc4ccccc4)c4[nH]c5cc(-c6ccco6)ccc5c4CCN3C2=O)cc1OC returned CF NFkB inh 9, TRPM1 prom inh 6, Peg3 promoter 8, ABHD5-PLIN5 inh 45*, HIF-2a block 9 and KKLEB tox -6.
Screening CCCn1c(=N)n(CC(=O)c2ccc([N+](=O)[O-])cc2)c2ccccc21 returned CF NFkB inh -21, TRPM1 prom inh 27, Peg3 promoter 60*, ABHD5-PLIN5 inh 1, HIF-2a block -65 and KKLEB tox -3.
For CC(C)c1ccc(/C=C/c2[nH]c(=O)[nH]c(=O)c2[N+](=O)[O-])cc1 the results were CF NFkB inh 5, TRPM1 prom inh 26, Peg3 promoter -21, ABHD5-PLIN5 inh 22*, HIF-2a block -14 and KKLEB tox 6.
Screening COc1ccc(/C=C2\SC(=S)N(CCC(=O)Nc3ccc(C(=O)O)cc3)C2=O)cc1 returned CF NFkB inh 6, TRPM1 prom inh -13, Peg3 promoter -1, ABHD5-PLIN5 inh 1, HIF-2a block 8 and KKLEB tox -2.
For COc1ccc(C2CC(C)(c3ccc(OC)cc3OC)Nc3ccccc3N2)c(OC)c1 (centres undefined) the results were CF NFkB inh -4, TRPM1 prom inh 7, Peg3 promoter -1, ABHD5-PLIN5 inh -3, HIF-2a block 9 and KKLEB tox -8.
For O=C(O)c1ccccc1C(=O)Nc1ccc(Oc2cccc3ccccc23)cc1 the results were CF NFkB inh 7, TRPM1 prom inh 73*, Peg3 promoter 20, ABHD5-PLIN5 inh -4, HIF-2a block 78* and KKLEB tox 20.
For CCN(CC)CCNC(=O)c1ccc(NC(=O)c2cccc(S(=O)(=O)N3c4ccccc4CC3C)c2)cc1 (centres undefined) the results were CF NFkB inh 23, TRPM1 prom inh 93*, Peg3 promoter 86*, ABHD5-PLIN5 inh 14, HIF-2a block 22 and KKLEB tox -14.
For Cc1cccc(NC(=S)N/N=C/c2cccc([N+](=O)[O-])c2)c1 the results were CF NFkB inh -1, TRPM1 prom inh -3, Peg3 promoter -6, ABHD5-PLIN5 inh -5, HIF-2a block -42 and KKLEB tox 9.
`COC(=O)c1ccc(C(=O)OC)c(NC(=O)CN2CCN(c3ccccc3OC)CC2)c1` gave CF NFkB inh -9, TRPM1 prom inh 10, Peg3 promoter 52*, ABHD5-PLIN5 inh -1, HIF-2a block 37 and KKLEB tox 16.
Screening CCSc1ncc(Cl)c(C(=O)Nc2ccccc2Cl)n1 returned CF NFkB inh -19, TRPM1 prom inh -1, Peg3 promoter -8, ABHD5-PLIN5 inh -8, HIF-2a block -52 and KKLEB tox 4.
For Cc1ccc(-n2c(Cl)c(Cl)nc(Cl)c2=O)cc1 the results were CF NFkB inh 88*, TRPM1 prom inh 95*, Peg3 promoter 103*, ABHD5-PLIN5 inh 85*, HIF-2a block 94* and KKLEB tox -94*.
Screening CC(=O)OCC1=C(C(=O)O)N2C(=O)C(NC(=O)c3ccc(COc4ccc(Cl)cc4)o3)C2SC1 (centres undefined) returned CF NFkB inh 10, TRPM1 prom inh 2, Peg3 promoter -8, ABHD5-PLIN5 inh 18, HIF-2a block 4 and KKLEB tox 1.
`CCOC(=O)C1CCCCN1C(=O)c1ccc2nc(Cc3ccc(OC)cc3)oc2c1` (centres undefined) gave CF NFkB inh 1, TRPM1 prom inh 7, Peg3 promoter 4, ABHD5-PLIN5 inh 5, HIF-2a block -10 and KKLEB tox -4.
`COc1ccc([C@H]2C[C@@H](n3cc(C4CC4)nn3)[C@H](O)CN2C(=O)c2cccs2)cc1` gave CF NFkB inh -16, Peg3 promoter -12, ABHD5-PLIN5 inh 0, HIF-2a block -3 and KKLEB tox 12.
Screening COc1ccc(C(CC(=O)c2ccccc2)CC(=O)c2ccccc2)cc1 returned CF NFkB inh 1, TRPM1 prom inh -4, Peg3 promoter -2, ABHD5-PLIN5 inh 0, HIF-2a block -46 and KKLEB tox -1.
For COC(=O)c1nn(-c2ccc(-c3ccccc3)cc2)cc1O the results were CF NFkB inh -8, TRPM1 prom inh 73*, Peg3 promoter -32, ABHD5-PLIN5 inh 4, HIF-2a block -174 and KKLEB tox 6.
For C=C[C@]1(C)C=C2CCC3[C@](C)(CCC[C@@]3(C)C(=O)O)C2CC1 (some centres undefined) the results were CF NFkB inh 22, TRPM1 prom inh 6, Peg3 promoter 10, ABHD5-PLIN5 inh -1, HIF-2a block 9 and KKLEB tox 6.
Cc1cccc(C)c1NC(=O)CSc1nc(C)c(CC(=O)c2ccc(Br)cc2)c(C)c1C#N was read as CF NFkB inh 2, TRPM1 prom inh 40, Peg3 promoter 60*, ABHD5-PLIN5 inh 5, HIF-2a block 13 and KKLEB tox -2.

Screening results deposited in PubChem BioAssay by several laboratories.
